Experimental data taken from PubChem BioAssay (NCATS).
Results filed as inconclusive are left out. A number with no mark means an inactive call. Active and inactive are the calls of the source. Calls follow the shape of the dose curve; as a rule, active = well fitted cell-killing curve with a large enough effect; inconclusive = small, poorly fitted or top-dose-only effect, or effect the other way; inactive = no such curve, though single readings can be large or run the other way.

Key:
[1] = Quantitative High-Throughput drug screen in 47 multiple myeloma cell lines against the NCATS MIPE library collection: OPM1_PLB cell viability assay (AID 1918989); also: nearly all actives have a fitted effect of over 40% in size
Summary of the method: (§1)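 Viability after 48 h drug exposure was measured as ATP-dependent luminescence. Cells, 500 per well, sat at 37 °C under 5% CO2; DMSO wells set 100%, media-only wells 0%.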

[2] = Quantitative High-Throughput drug screen in 47 multiple myeloma cell lines against the NCATS MIPE library collection: SKMM1_PLB cell viability assay (AID 1919863); settings: SKMM1 myeloma viability, CellTiter-Glo ATP, 48 h; viability: stronger effect = lower value; also: nearly all actives have a fitted effect of over 35% in size; as to viability: series mostly up to about 46 µM
Summary of the method: as §1

[3] = Quantitative High-Throughput drug screen in 47 multiple myeloma cell lines against the NCATS MIPE library collection: U266_ATCC cell viability assay (AID 1919864); also: nearly all actives have a fitted effect of over 35% in size
Summary of the method: as §1

[4] = Quantitative High-Throughput drug screen in 47 multiple myeloma cell lines against the NCATS MIPE library collection: XG6_PLB cell viability assay (AID 1919865); also: nearly all actives have a fitted effect of over 40% in size
Summary of the method: as §1

[5] = Quantitative High-Throughput drug screen in 47 multiple myeloma cell lines against the NCATS MIPE library collection: XG1_PLB cell viability assay (AID 1919866); also: nearly all actives have a fitted effect of over 35% in size
Summary of the method: as §1

[6] = Quantitative High-Throughput drug screen in 47 multiple myeloma cell lines against the NCATS MIPE library collection: UTMC2_PLB cell viability assay (AID 1919868); also: nearly all actives have a fitted effect of over 55% in size
Summary of the method: as §1

[7] = Quantitative High-Throughput drug screen in 47 multiple myeloma cell lines against the NCATS MIPE library collection: PE2_PLB cell viability assay (AID 1919869); also: nearly all actives have a fitted effect of over 35% in size
Summary of the method: as §1

[8] = Quantitative High-Throughput drug screen in 47 multiple myeloma cell lines against the NCATS MIPE library collection: KMS11_JCRBsus cell viability assay (AID 1919873); also: nearly all actives have a fitted effect of over 50% in size
Summary of the method: as §1

[9] = Quantitative High-Throughput drug screen in 47 multiple myeloma cell lines against the NCATS MIPE library collection: KMS28BM_JCRB cell viability assay (AID 1919874); also: nearly all actives have a fitted effect of over 35% in size
Summary of the method: as §1

[10] = Quantitative High-Throughput drug screen in 47 multiple myeloma cell lines against the NCATS MIPE library collection: PCM6_Riken cell viability assay (AID 1919870); also: nearly all actives have a fitted effect of over 30% in size
Summary of the method: as §1

[11] = Quantitative High-Throughput drug screen in 47 multiple myeloma cell lines against the NCATS MIPE library collection: RPMI8226_ATCC cell viability assay (AID 1919871); also: nearly all actives have a fitted effect of over 30% in size
Summary of the method: as §1

[12] = Quantitative High-Throughput drug screen in 47 multiple myeloma cell lines against the NCATS MIPE library collection: OPM2_DSMZ cell viability assay (AID 1919872); also: nearly all actives have a fitted effect of over 30% in size
Summary of the method: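 qHTS of the MIPE 4.0 collection: 500 myeloma cells/well, 48 h drug exposure at 37C in 5% CO2, then CellTiter-Glo for 5 min at room temperature before luminescence reading.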

[13] = Quantitative High-Throughput drug screen in 47 multiple myeloma cell lines against the NCATS MIPE library collection: VP6_DJ cell viability assay (AID 1919867); also: nearly all actives have a fitted effect of over 40% in size
Summary of the method: as §1
Potency is read from the fitted curve at half-maximal effect.

SMILES: NC(=O)c1cccnc1
- Potency [1]: inactive
- viability [2]: 105%
- Potency [3]: inactive
- Potency [4]: 16.6 µM (active)
- Potency [5]: inactive
- Potency [6]: inactive
- Potency [7]: inactive
- Potency [8]: inactive
- Potency [9]: inactive

SMILES: CN(CCOc1ccc(CC2SC(=O)NC2=O)cc1)c1ccccn1 (stereo not given)
- Potency [1]: inactive
- viability [2]: 112%
- Potency [3]: 16.6 µM (active)
- Potency [4]: inactive
- Potency [5]: inactive
- Potency [7]: inactive
- Potency [10]: inactive
- Potency [8]: inactive
- Potency [9]: inactive

SMILES: Cc1cc(NS(=O)(=O)c2ccc(N)cc2)no1
- Potency [1]: inactive
- viability [2]: 140%
- Potency [3]: 10.5 µM (active)
- Potency [7]: inactive
- Potency [10]: inactive
- Potency [11]: inactive
- Potency [12]: inactive
- Potency [8]: inactive
- Potency [9]: inactive

SMILES: CNNCc1ccc(C(=O)NC(C)C)cc1
- Potency [1]: inactive
- Potency [2]: 9.35 µM (active)
- Potency [3]: inactive
- Potency [5]: inactive
- Potency [13]: inactive
- Potency [7]: inactive
- Potency [10]: inactive
- Potency [12]: 8.33 µM (active)
- Potency [9]: inactive

SMILES: CCc1c2c(nc3ccc(OC(=O)N4CCC(N5CCCCC5)CC4)cc13)-c1cc3c(c(=O)n1C2)COC(=O)[C@]3(O)CC
- Potency [1]: 13.2 µM (active)
- Potency [2]: 0.526 µM (active)
- Potency [3]: 0.166 µM (active)
- Potency [4]: 0.418 µM (active)
- Potency [13]: 1.18 µM (active)
- Potency [7]: 0.935 µM (active)
- Potency [10]: 13.2 µM (active)
- Potency [11]: 0.372 µM (active)
- Potency [9]: 0.469 µM (active)

SMILES: CN1CCCC(n2nc(Cc3ccc(Cl)cc3)c3ccccc3c2=O)CC1 (stereo not given)
- Potency [1]: 2.64 µM (active)
- Potency [2]: 20.9 µM (active)
- Potency [3]: 2.64 µM (active)
- Potency [4]: 1.05 µM (active)
- Potency [5]: 1.48 µM (active)
- Potency [7]: 7.43 µM (active)
- Potency [10]: 3.32 µM (active)
- Potency [8]: 1.32 µM (active)
- Potency [9]: 0.372 µM (active)

SMILES: CN(C)CCc1c[nH]c2ccc(CS(=O)(=O)N3CCCC3)cc12
- Potency [1]: inactive
- viability [2]: 119%
- Potency [3]: inactive
- Potency [5]: 20.9 µM (active)
- Potency [11]: inactive
- Potency [9]: inactive

SMILES: NC1(c2ccc(-c3nc4ccn5c(=O)[nH]nc5c4cc3-c3ccccc3)cc2)CCC1
- Potency [1]: 3.32 µM (active)
- Potency [2]: 7.43 µM (active)
- Potency [3]: 20.9 µM (active)
- Potency [4]: 20.9 µM (active)
- Potency [5]: 20.9 µM (active)
- Potency [6]: 1.18 µM (active)
- Potency [10]: 1.66 µM (active)
- Potency [11]: 1.05 µM (active)
- Potency [8]: 5.26 µM (active)
- Potency [9]: 9.35 µM (active)

SMILES: CCCOc1ccc(C(=O)OCCN(CC)CC)cc1N
- Potency [1]: inactive
- viability [2]: 118%
- Potency [4]: inactive
- Potency [5]: inactive
- Potency [13]: 9.35 µM (active)
- Potency [7]: inactive
- Potency [10]: inactive
- Potency [11]: inactive
- Potency [12]: inactive
- Potency [8]: 14.8 µM (active)

SMILES: COc1cccc(N(C)C(=S)Oc2ccc3c(c2)CCCC3)n1
- Potency [1]: inactive
- viability [2]: 139%
- Potency [3]: inactive
- Potency [6]: inactive
- Potency [7]: inactive
- Potency [11]: 18.7 µM (active)
- Potency [12]: inactive
- Potency [8]: 29.6 µM (active)

SMILES: Oc1c(Cl)cc(Cl)c2cccnc12
- Potency [1]: 10.5 µM (active)
- Potency [2]: 18.7 µM (active)
- Potency [3]: 8.33 µM (active)
- Potency [5]: 11.8 µM (active)
- Potency [7]: 9.35 µM (active)
- Potency [10]: 9.35 µM (active)
- Potency [11]: 18.7 µM (active)
- Potency [8]: 18.7 µM (active)
- Potency [9]: 16.6 µM (active)

SMILES: COc1cc([C@@H]2c3cc4c(cc3[C@H](O)[C@H]3COC(=O)[C@H]23)OCO4)cc(OC)c1OC
- Potency [1]: inactive
- viability [2]: 65.8%
- Potency [3]: inactive
- Potency [4]: inactive
- Potency [5]: inactive
- Potency [7]: inactive
- Potency [10]: inactive
- Potency [12]: inactive

SMILES: COc1ccc2c(c1)c(CC(=O)OCC(=O)O)c(C)n2C(=O)c1ccc(Cl)cc1
- Potency [1]: inactive
- viability [2]: 138%
- Potency [3]: inactive
- Potency [5]: inactive
- Potency [10]: inactive
- Potency [11]: inactive
- Potency [12]: inactive
- Potency [9]: inactive

SMILES: CCN1CCCC1CNC(=O)c1cc(S(N)(=O)=O)ccc1OC (stereo not given)
- Potency [1]: inactive
- viability [2]: 123%
- Potency [4]: inactive
- Potency [5]: inactive
- Potency [13]: 5.9 µM (active)
- Potency [11]: inactive
- Potency [12]: inactive
- Potency [8]: inactive
- Potency [9]: inactive

SMILES: N=C(N)c1ccc(OCCCCCOc2ccc(C(=N)N)cc2)cc1
- Potency [1]: 11.8 µM (active)
- Potency [2]: 20.9 µM (active)
- Potency [3]: 23.5 µM (active)
- Potency [4]: 16.6 µM (active)
- Potency [5]: 4.69 µM (active)
- Potency [7]: 5.9 µM (active)
- Potency [10]: 5.9 µM (active)
- Potency [11]: 5.9 µM (active)
- Potency [9]: 5.9 µM (active)

SMILES: Nc1[nH]c(=O)ncc1F
- Potency [1]: inactive
- viability [2]: 117%
- Potency [3]: 2.64 µM (active)
- Potency [13]: 20.9 µM (active)
- Potency [7]: inactive
- Potency [12]: inactive
- Potency [8]: inactive
- Potency [9]: inactive

SMILES: CCOC(=O)[C@H](CCc1ccccc1)N[C@H]1CS[C@H](c2cccs2)CN(CC(=O)O)C1=O
- Potency [1]: 5.9 µM (active)
- Potency [2]: 14.8 µM (active)
- Potency [3]: 5.9 µM (active)
- Potency [5]: 0.935 µM (active)
- Potency [13]: 0.296 µM (active)
- Potency [6]: 11.8 µM (active)
- Potency [10]: 1.05 µM (active)
- Potency [11]: 16.6 µM (active)
- Potency [9]: 0.59 µM (active)

SMILES: COc1cc2nc(N3CCCN(C)CC3)nc(NC3CCN(Cc4ccccc4)CC3)c2cc1OC
- Potency [1]: 2.35 µM (active)
- Potency [2]: 7.43 µM (active)
- Potency [3]: 2.35 µM (active)
- Potency [4]: 2.35 µM (active)
- Potency [5]: 2.96 µM (active)
- Potency [13]: 4.69 µM (active)
- Potency [7]: 2.35 µM (active)
- Potency [10]: 3.72 µM (active)
- Potency [11]: 9.35 µM (active)
- Potency [9]: 10.5 µM (active)

SMILES: CC1=CC(=O)c2ccccc2C1=O
- Potency [1]: 23.5 µM (active)
- Potency [2]: 16.6 µM (active)
- Potency [3]: 18.7 µM (active)
- Potency [4]: 14.8 µM (active)
- Potency [5]: 23.5 µM (active)
- Potency [7]: 4.18 µM (active)
- Potency [10]: 18.7 µM (active)
